Results taken from PubChem BioAssay AID1159580 (chemical genetic matrix, 2015).
Where “and” joins values, the source holds several entries; their conditions need not be identical. Equal values may be shown once. The campaign covered roughly 5,500 compounds. About 2,000 (36%) were called active. Not shown: some 18% with an inconclusive outcome. Rule as the data show it: active = normalized growth mostly below about 0.91 (no sharp cut-off); inconclusive = no clear call, values can overlap the other calls; inactive = mostly above about 0.92. Some of the results follow.

Assay: chemical genetic growth profiling, strain panel (AID 1159580);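 also: tested at 20 µM; growth read once vehicle control cultures reached saturation at 30 °C; 1 = growth at the plate median or of vehicle wells; lower values mean less growth of the strain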
Details: growth OD

Measured: normalized growth

N[C@@H]1CONC1=O
inactive: S. cerevisiae deletion strains, locus YAL021C, strain ccr4, stronger effect = lower value 0.982 | S. cerevisiae deletion strains, locus YAL026C, strain drs2, stronger effect = lower value 0.977 | S. cerevisiae deletion strains, locus YAL030W, strain snc1, stronger effect = lower value 0.973 | S. cerevisiae deletion strains, locus YBL061C, strain skt5, stronger effect = lower value 0.963 | S. cerevisiae deletion strains, locus YBR009C, strain hhf1, stronger effect = lower value 1.02 | S. cerevisiae deletion strains, locus YBR021W, strain FUR4, stronger effect = lower value 1.01 | S. cerevisiae deletion strains, locus YBR023C, strain chs3, stronger effect = lower value 0.975 | S. cerevisiae deletion strains, locus YBR171W, strain sec66, stronger effect = lower value 0.974 | S. cerevisiae deletion strains, locus YBR229C, strain ROT2, stronger effect = lower value 1.01 | S. cerevisiae deletion strains, locus YBR231C, strain swc5, stronger effect = lower value 1.01 | S. cerevisiae deletion strains, locus YBR279W, strain paf1, stronger effect = lower value 0.964 | S. cerevisiae deletion strains, locus YCL011C, strain gbp2, stronger effect = lower value 0.969 | S. cerevisiae deletion strains, locus YCL016C, strain dcc1, stronger effect = lower value 0.953 | S. cerevisiae deletion strains, locus YCL029C, strain bik1, stronger effect = lower value 1.01 | S. cerevisiae deletion strains, locus YCL069W, strain vba3, stronger effect = lower value 0.98 | S. cerevisiae deletion strains, locus YCR088W, strain abp1, stronger effect = lower value 0.981 | S. cerevisiae deletion strains, locus YDL005C, strain med2, stronger effect = lower value 0.958 | S. cerevisiae deletion strains, locus YDL035C, strain GPR1, stronger effect = lower value 1.03 | S. cerevisiae deletion strains, locus YDL040C, strain nat1, stronger effect = lower value 0.971 | S. cerevisiae deletion strains, locus YDL074C, strain BRE1, stronger effect = lower value 1.02 | S. cerevisiae deletion strains, locus YDL101C, strain DUN1, stronger effect = lower value 1.02 | S. cerevisiae deletion strains, locus YDL185W, strain tfp1, stronger effect = lower value 1.02 | S. cerevisiae deletion strains, locus YDL192W, strain arf1, stronger effect = lower value 1.01 | S. cerevisiae deletion strains, locus YDR001C, strain nth1, stronger effect = lower value 0.986 | S. cerevisiae deletion strains, locus YDR069C, strain doa4, stronger effect = lower value 1.01 | S. cerevisiae deletion strains, locus YDR101C, strain arx1, stronger effect = lower value 1 | S. cerevisiae deletion strains, locus YDR137W, strain rgp1, stronger effect = lower value 1.01 | S. cerevisiae deletion strains, locus YDR159W, strain sac3, stronger effect = lower value 0.995 | S. cerevisiae deletion strains, locus YDR162C, strain NBP2, stronger effect = lower value 1.03 | S. cerevisiae deletion strains, locus YDR195W, strain ref2 0.983 | S. cerevisiae deletion strains, locus YDR297W, strain sur2, stronger effect = lower value 0.993 | S. cerevisiae deletion strains, locus YDR318W, strain mcm21, stronger effect = lower value 1.02 | S. cerevisiae deletion strains, locus YDR334W, strain swr1, stronger effect = lower value 0.97 | S. cerevisiae deletion strains, locus YDR335W, strain msn5, stronger effect = lower value 0.991 | S. cerevisiae deletion strains, locus YDR388W, stronger effect = lower value 1.01 | S. cerevisiae deletion strains, locus YDR392W, strain spt3, stronger effect = lower value 0.934 | S. cerevisiae deletion strains, locus YDR502C, strain sam2, stronger effect = lower value 1.02 | S. cerevisiae deletion strains, locus YEL003W, strain gim4, stronger effect = lower value 0.992 | S. cerevisiae deletion strains, locus YEL037C, strain rad23, stronger effect = lower value 0.982 | S. cerevisiae deletion strains, locus YEL061C, strain CIN8 (second series), stronger effect = lower value 1 | S. cerevisiae deletion strains, locus YEL061C, strain CIN8, stronger effect = lower value 1.01 | S. cerevisiae deletion strains, locus YER015W, strain faa2, stronger effect = lower value 0.99 | S. cerevisiae deletion strains, locus YER016W, strain bim1, stronger effect = lower value 0.946 | S. cerevisiae deletion strains, locus YER110C, stronger effect = lower value 1.02 | S. cerevisiae deletion strains, locus YER111C, strain swi4, stronger effect = lower value 0.992 | S. cerevisiae deletion strains, locus YER155C, strain BEM2 (second series), stronger effect = lower value 1.03 | S. cerevisiae deletion strains, locus YER155C, strain BEM2, stronger effect = lower value 0.999 | S. cerevisiae deletion strains, locus YER167W, strain BCK2, stronger effect = lower value 1.01 | S. cerevisiae deletion strains, locus YFR010W, strain ubp6, stronger effect = lower value 0.997 | S. cerevisiae deletion strains, locus YGL078C, strain dbp3, stronger effect = lower value 1.01 | S. cerevisiae deletion strains, locus YGL086W, strain mad1, stronger effect = lower value 1.01 | S. cerevisiae deletion strains, locus YGL167C, strain pmr1, stronger effect = lower value 0.987 | S. cerevisiae deletion strains, locus YGL173C, strain kem1, stronger effect = lower value 0.984 | S. cerevisiae deletion strains, locus YGL227W, strain vid30, stronger effect = lower value 0.961 | S. cerevisiae deletion strains, locus YGL240W, strain doc1, stronger effect = lower value 1.01 | S. cerevisiae deletion strains, locus YGL248W, strain PDE1, stronger effect = lower value 1.01 | S. cerevisiae deletion strains, locus YGL253W, strain hxk2, stronger effect = lower value 0.969 | S. cerevisiae deletion strains, locus YGR135W, strain pre9, stronger effect = lower value 1.02 | S. cerevisiae deletion strains, locus YGR252W, strain gcn5, stronger effect = lower value 1.02 | S. cerevisiae deletion strains, locus YHR013C, strain ard1, stronger effect = lower value 0.964 | S. cerevisiae deletion strains, locus YHR027C, strain rpn1, stronger effect = lower value 1 | S. cerevisiae deletion strains, locus YHR030C, strain SLT2, stronger effect = lower value 1.01 and 1.03 | S. cerevisiae deletion strains, locus YHR079C, strain IRE1 (second series), stronger effect = lower value 1.01 | S. cerevisiae deletion strains, locus YHR079C, strain IRE1, stronger effect = lower value 1.03 | S. cerevisiae deletion strains, locus YHR094C, strain hxt1, stronger effect = lower value 1.01 | S. cerevisiae deletion strains, locus YHR129C, strain ARP1, stronger effect = lower value 1.01 | S. cerevisiae deletion strains, locus YHR142W, strain chs7, stronger effect = lower value 0.981 | S. cerevisiae deletion strains, locus YHR200W, strain rpn10, stronger effect = lower value 1.01 | S. cerevisiae deletion strains, locus YIL066C, strain RNR3, stronger effect = lower value 1.03 | S. cerevisiae deletion strains, locus YIL073C, strain SPO22, stronger effect = lower value 1.02 | S. cerevisiae deletion strains, locus YIL125W, strain kgd1, stronger effect = lower value 1.02 | S. cerevisiae deletion strains, locus YIR030C, strain dcg1, stronger effect = lower value 1.04 | S. cerevisiae deletion strains, locus YJL092W, strain hpr5, stronger effect = lower value 0.992 | S. cerevisiae deletion strains, locus YJL095W, strain BCK1 (second series), stronger effect = lower value 0.975 | S. cerevisiae deletion strains, locus YJL095W, strain BCK1, stronger effect = lower value 1.02 and 1.03 | S. cerevisiae deletion strains, locus YJL115W, strain asf1, stronger effect = lower value 0.968 | S. cerevisiae deletion strains, locus YJL129C, strain trk1, stronger effect = lower value 0.977 | S. cerevisiae deletion strains, locus YJL134W, strain LCB3, stronger effect = lower value 1.01 | S. cerevisiae deletion strains, locus YJL154C, strain vps35, stronger effect = lower value 0.985 | S. cerevisiae deletion strains, locus YJL164C, strain tpk1, stronger effect = lower value 1 | S. cerevisiae deletion strains, locus YJL166W, strain qcr8, stronger effect = lower value 0.998 | S. cerevisiae deletion strains, locus YJL168C, strain set2, stronger effect = lower value 1.01 | S. cerevisiae deletion strains, locus YJL187C, strain SWE1 (second series), stronger effect = lower value 1.05 | S. cerevisiae deletion strains, locus YJR043C, strain POL32, stronger effect = lower value 1 | S. cerevisiae deletion strains, locus YJR066W, strain TOR1, stronger effect = lower value 0.979 | S. cerevisiae deletion strains, locus YJR075W, strain HOC1, stronger effect = lower value 1.02 | S. cerevisiae deletion strains, locus YKL009W, strain mrt4, stronger effect = lower value 1.03 | S. cerevisiae deletion strains, locus YKL068W, stronger effect = lower value 1.01 | S. cerevisiae deletion strains, locus YKL085W, strain MDH1 (second series), stronger effect = lower value 1.05 | S. cerevisiae deletion strains, locus YKL085W, strain MDH1, stronger effect = lower value 1.05 | S. cerevisiae deletion strains, locus YKL160W, strain elf1, stronger effect = lower value 0.935 | S. cerevisiae deletion strains, locus YKR001C, strain vps1, stronger effect = lower value 1.02 | S. cerevisiae deletion strains, locus YKR026C, strain gcn3, stronger effect = lower value 0.986 | S. cerevisiae deletion strains, locus YKR091W, strain srl3, stronger effect = lower value 0.983 | S. cerevisiae deletion strains, locus YLL001W, strain dnm1, stronger effect = lower value 1.01 | S. cerevisiae deletion strains, locus YLL026W, stronger effect = lower value 0.983 | S. cerevisiae deletion strains, locus YLL041C, strain sdh2, stronger effect = lower value 0.975 | S. cerevisiae deletion strains, locus YLR027C, strain aat2, stronger effect = lower value 0.997 | S. cerevisiae deletion strains, locus YLR039C, strain RIC1, stronger effect = lower value 0.975 | S. cerevisiae deletion strains, locus YLR058C, strain SHM2, stronger effect = lower value 1.02 | S. cerevisiae deletion strains, locus YLR102C, strain apc9, stronger effect = lower value 1.01 | S. cerevisiae deletion strains, locus YLR113W, strain HOG1, stronger effect = lower value 1.03 | S. cerevisiae deletion strains, locus YLR221C, strain rsa3, stronger effect = lower value 1.03 | S. cerevisiae deletion strains, locus YLR258W, strain gsy2, stronger effect = lower value 0.97 | S. cerevisiae deletion strains, locus YLR262C, strain YPT6 (second series), stronger effect = lower value 1 | S. cerevisiae deletion strains, locus YLR262C, strain YPT6, stronger effect = lower value 1.01 | S. cerevisiae deletion strains, locus YLR268W, strain sec22, stronger effect = lower value 1.02 | S. cerevisiae deletion strains, locus YLR320W, strain mms22, stronger effect = lower value 0.997 | S. cerevisiae deletion strains, locus YLR330W, strain CHS5, stronger effect = lower value 1.01 | S. cerevisiae deletion strains, locus YLR342W, strain FKS1 (second series), stronger effect = lower value 1.02 | S. cerevisiae deletion strains, locus YLR342W, strain FKS1, stronger effect = lower value 0.99 | S. cerevisiae deletion strains, locus YLR357W, strain rsc2, stronger effect = lower value 0.948 | S. cerevisiae deletion strains, locus YLR370C, strain arc18, stronger effect = lower value 0.968 | S. cerevisiae deletion strains, locus YLR371W, strain rom2, stronger effect = lower value 0.998 | S. cerevisiae deletion strains, locus YLR384C, strain iki3, stronger effect = lower value 0.991 | S. cerevisiae deletion strains, locus YLR418C, strain cdc73, stronger effect = lower value 1.06 | S. cerevisiae deletion strains, locus YML016C, strain PPZ1, stronger effect = lower value 1.01 | S. cerevisiae deletion strains, locus YML032C, strain rad52, stronger effect = lower value 1.01 | S. cerevisiae deletion strains, locus YML120C, strain ndi1, stronger effect = lower value 0.994 | S. cerevisiae deletion strains, locus YML124C, strain tub3, stronger effect = lower value 1.02 | S. cerevisiae deletion strains, locus YMR058W, strain fet3, stronger effect = lower value 1.03 | S. cerevisiae deletion strains, locus YMR078C, strain ctf18, stronger effect = lower value 1.02 | S. cerevisiae deletion strains, locus YMR125W, strain sto1, stronger effect = lower value 0.968 | S. cerevisiae deletion strains, locus YMR129W, stronger effect = lower value 0.969 | S. cerevisiae deletion strains, locus YMR205C, strain PFK2, stronger effect = lower value 0.994 | S. cerevisiae deletion strains, locus YMR223W, strain ubp8, stronger effect = lower value 1.03 | S. cerevisiae deletion strains, locus YMR231W, strain pep5, stronger effect = lower value 0.98 | S. cerevisiae deletion strains, locus YMR307W, strain GAS1, stronger effect = lower value 0.923 | S. cerevisiae deletion strains, locus YNL067W, strain RPL9B, stronger effect = lower value 1.02 | S. cerevisiae deletion strains, locus YNL071W, strain lat1, stronger effect = lower value 0.996 | S. cerevisiae deletion strains, locus YNL183C, strain NPR1, stronger effect = lower value 0.973 | S. cerevisiae deletion strains, locus YNL209W, strain ssb2, stronger effect = lower value 0.989 | S. cerevisiae deletion strains, locus YNL233W, strain BNI4, stronger effect = lower value 1.02 | S. cerevisiae deletion strains, locus YNL248C, strain rpa49, stronger effect = lower value 0.94 | S. cerevisiae deletion strains, locus YNL250W, strain rad50, stronger effect = lower value 1.01 | S. cerevisiae deletion strains, locus YNL271C, strain bni1, stronger effect = lower value 1.02 | S. cerevisiae deletion strains, locus YNL298W, strain CLA4, stronger effect = lower value 1.01 | S. cerevisiae deletion strains, locus YNL307C, strain MCK1, stronger effect = lower value 1.02 | S. cerevisiae deletion strains, locus YNL322C, strain KRE1 (second series), stronger effect = lower value 0.947 | S. cerevisiae deletion strains, locus YNR049C, strain mso1, stronger effect = lower value 0.982 | S. cerevisiae deletion strains, locus YNR052C, strain pop2, stronger effect = lower value 1.02 | S. cerevisiae deletion strains, locus YOL012C, strain htz1 0.629 | S. cerevisiae deletion strains, locus YOL147C, strain pex11, stronger effect = lower value 1.01 | S. cerevisiae deletion strains, locus YOR001W, strain rrp6, stronger effect = lower value 1.02 | S. cerevisiae deletion strains, locus YOR061W, strain CKA2, stronger effect = lower value 1.02 | S. cerevisiae deletion strains, locus YOR069W, strain VPS5, stronger effect = lower value 1.02 | S. cerevisiae deletion strains, locus YOR070C, strain gyp1, stronger effect = lower value 0.984 | S. cerevisiae deletion strains, locus YOR080W, strain dia2, stronger effect = lower value 0.967 | S. cerevisiae deletion strains, locus YOR083W, strain WHI5, stronger effect = lower value 0.908 | S. cerevisiae deletion strains, locus YOR106W, strain vam3, stronger effect = lower value 0.937 | S. cerevisiae deletion strains, locus YOR136W, strain idh2, stronger effect = lower value 1.02 | S. cerevisiae deletion strains, locus YOR144C, strain elg1, stronger effect = lower value 1.02 | S. cerevisiae deletion strains, locus YOR184W, strain ser1, stronger effect = lower value 1.02 | S. cerevisiae deletion strains, locus YOR231W, strain MKK1, stronger effect = lower value 1.04 | S. cerevisiae deletion strains, locus YOR265W, strain rbl2, stronger effect = lower value 0.986 | S. cerevisiae deletion strains, locus YOR270C, strain vph1, stronger effect = lower value 1.05 | S. cerevisiae deletion strains, locus YOR290C, strain snf2, stronger effect = lower value 0.951 | S. cerevisiae deletion strains, locus YOR316C, strain cot1, stronger effect = lower value 1.02 | S. cerevisiae deletion strains, locus YPL051W, strain arl3, stronger effect = lower value 0.957 | S. cerevisiae deletion strains, locus YPL078C, strain atp4, stronger effect = lower value 0.963 | S. cerevisiae deletion strains, locus YPL106C, strain sse1, stronger effect = lower value 0.953 | S. cerevisiae deletion strains, locus YPL240C, strain hsp82, stronger effect = lower value 1 | S. cerevisiae deletion strains, locus YPL256C, strain CLN2, stronger effect = lower value 1.12 | S. cerevisiae deletion strains, locus YPR119W, strain clb2, stronger effect = lower value 1.02 | S. cerevisiae deletion strains, locus YPR141C, strain kar3, stronger effect = lower value 1.02 | S. cerevisiae deletion strains, locus YPR163C, strain tif3, stronger effect = lower value 1.02 | S. cerevisiae deletion strains, locus YPR167C, strain met16, stronger effect = lower value 1.02 | S. cerevisiae deletion strains, strain wtn01, stronger effect = lower value 1.02 | S. cerevisiae strains, strain wild type, stronger effect = lower value 1.01
